Experimental data from PubChem BioAssay (NCI).
This is part of a sample that, as a whole, favours compounds with a hit. Of some 83,000 tested, about 20% had one in any assay.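 Negative percent growth values reflect cell death: -40 means 40% of the cells present at the start died, and -100 means all died.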 Unmarked numbers belong to inactive results. Calls of active or inactive are those of the source. Rule for the calls: active = growth percent below 10; inactive = the rest.

How the values were obtained:
Assay in all cases: NCI-60 one-dose screen, 48 h (100 = growth as untreated, 0 = no growth, -100 = all killed)
Conditions in all cases: 10 µM unless noted
NCI-H23 lung = tested on: NCI-H23 lung
NCI-H226 lung = tested on: NCI-H226 lung
NCI-H322M lung = tested on: NCI-H322M lung
HOP-62 NSCLC = tested on: HOP-62 NSCLC
NCI-H460 lung = tested on: NCI-H460 lung
NCI-H522 lung = tested on: NCI-H522 lung
A549/ATCC NSCLC = tested on: A549/ATCC NSCLC
786-0 renal = tested on: 786-0 renal
COLO 205 colon = tested on: COLO 205 colon
DU-145 prostate = tested on: DU-145 prostate
K-562 leukemia = tested on: K-562 leukemia
MALME-3M melanoma = tested on: MALME-3M melanoma
MDA-MB-231 breast = tested on: MDA-MB-231 breast
SF-268 CNS = tested on: SF-268 CNS
SF-295 CNS = tested on: SF-295 CNS
SF-539 CNS = tested on: SF-539 CNS
UACC-257 melanoma = tested on: UACC-257 melanoma
HCT-15 colon = tested on: HCT-15 colon
M14 melanoma = tested on: M14 melanoma
RXF 393 renal = tested on: RXF 393 renal

| Structure (SMILES) | growth (NCI-H23 lung) | growth (NCI-H226 lung) | growth (NCI-H322M lung) | growth (HOP-62 NSCLC) | growth (NCI-H460 lung) | growth (NCI-H522 lung) | growth (A549/ATCC NSCLC) | growth (786-0 renal) | growth (COLO 205 colon) | growth (DU-145 prostate) | growth (K-562 leukemia) | growth (MALME-3M melanoma) | growth (MDA-MB-231 breast) | growth (SF-268 CNS) | growth (SF-295 CNS) | growth (SF-539 CNS) | growth (UACC-257 melanoma) | growth (HCT-15 colon) | growth (M14 melanoma) | growth (RXF 393 renal) [%] |
| --- | --- | --- | --- | --- | --- | --- | --- | --- | --- | --- | --- | --- | --- | --- | --- | --- | --- | --- | --- | --- |
| COc1cc(/C=C2\COc3ccc(O)c(O)c3C2=O)cc(OC)c1 | 49.1% | 68.3% | 29.2% | 2.74% (active) | 10.5% | -42.1% (active) | 24.6% | -29.4% (active) | 32.5% | 9.48% (active) | -0.232% (active) | -59.4% (active) | -37.1% (active) | 11% | 80.3% | -70.1% (active) | 6.52% (active) | -24.1% (active) |  |  |
| COc1cc(/C=C2\COc3ccc(O)cc3C2=O)cc(OC)c1 | 93.8% | 94.9% | 90.8% | 86% | 82.4% | 32.3% | 92.3% | 87.6% | 81.6% | 72% | 5.63% (active) | 70.3% | 77% | 85.2% | 93.4% | 80.7% | 82.1% | 37.9% |  |  |
| CC(O)c1nc2c(c(=O)n(C)c(=O)n2C)n1C (stereo not given) | 114% | 104% | 98.5% | 85.5% | 107% | 90% | 91.2% | 105% | 108% | 122% | 116% | 121% | 117% | 107% | 108% | 102% | 106% |  | 95.6% |  |
| CC(=O)NC1(C(=O)O)CCCC1 | 133% | 113% | 130% | 117% | 109% | 103% | 126% | 110% | 125% | 126% | 96.6% | 135% | 119% | 111% | 110% | 104% | 100% |  | 110% |  |
| CCOc1nc(-c2ccccc2)cc2c(O)c(C(=O)n3nc(C)cc3C)[nH]c(=O)c12 | 97.6% | 91.8% | 103% | 105% | 107% | 104% | 102% | 100% | 108% | 111% | 86.7% | 102% | 112% | 99% | 101% | 101% | 112% | 100% | 102% |  |
| COc1ccc(Nc2nccc(N3CCN(c4c5ccc(Cl)cc5nc5ccc(OC)cc45)CC3)n2)cc1 | 95.7% | 93.8% | 83.5% | 95.6% | 85.8% | -58.3% (active) | 75.2% | 60% | 61.1% | 86.6% | 25.4% | 46% | 61.3% | 66.7% | 78.6% | 92.8% | 102% | 36.9% | 88.4% |  |
| CCN1C(=O)c2ccc3c4c(ccc(c24)C1=O)C(=O)N(CCCNCc1ccccc1OC)C3=O | -42.7% (active) | -36.6% (active) | -31.6% (active) | -36.8% (active) | -57.8% (active) | -87.1% (active) | -58.1% (active) | -51.5% (active) | -81.5% (active) | -87.4% (active) | -36% (active) | -87.6% (active) | 2.92% (active) | -15.5% (active) | -69.8% (active) | -96.4% (active) | -88.6% (active) | -78.3% (active) |  |  |
| COc1ccc2c(c1)/C(=C\c1c[nH]c3ccc(F)cc13)C(=O)N2 | 81.4% | 92.6% | 75.9% | 88.8% | 87.7% | 80% | 70% | 96.5% | 103% | 84% | 62.5% | 120% | 106% |  | 100% | 91.8% | 108% | 66% | 105% | 95.4 |
| Clc1ccc(-c2nc(-c3cccs3)no2)c(Cl)c1 | 92.6% | 88.7% | 120% | 84.9% | 92.1% | 91.4% | 91.4% | 97.4% | 106% | 99.3% | 96.1% | 103% |  | 99.2% | 107% | 108% | 76.2% | 73.5% | 100% | 107 |
| COc1cc(/C=C/C(=O)c2ccc(F)cc2)ccc1OCCCCCOc1cc2c(cc1OC)C(=O)N1CCCC1C=N2 (stereo not given) | -32.6% (active) | -49.7% (active) | -2.96% (active) | -34.8% (active) | 3.88% (active) | -59.9% (active) | 4.95% (active) | -43.3% (active) | -72% (active) | -13.1% (active) | -6.46% (active) | -77.6% (active) | -33% (active) | -29.9% (active) | 72.2% | -67.1% (active) | 8.38% (active) |  | -70% (active) |  |
| O=C(/C=C/c1ccccc1Cl)c1ccc(O)cc1 | 93.7% | 95.2% | 89.5% | 117% | 93.8% | 58.2% | 41.8% | 85% | 90% | -7.3% (active) | 32.8% | 93.1% | 89% | 53.7% | 47.4% | 94.1% | 116% | 37.5% | 76.8% |  |
| CN1CCN(CC(=O)Nc2nc3c(s2)Nc2cc(Cl)c(Cl)cc2NC3=O)CC1 | 106% | 96.1% | 94.1% | 98.3% | 104% | 77% | 95.9% | 99.2% | 107% | 117% | 81.3% | 107% | 123% | 111% | 108% | 107% | 87.9% |  | 105% |  |
| Cc1cc(NCCCNc2ccnc3cc(Cl)ccc23)nc(N2CCN(C)CC2)n1 | 95.1% | 75.3% | 56.4% | 62.7% | 24.1% | 4.29% (active) | 70.5% | 78.7% | 48.1% | 78.2% | 8.07% (active) | 59.2% | 53.8% | 70.7% | 61% | -18.8% (active) | 50.4% | 43.6% | 25.7% |  |
| CCOC(=O)c1cc(-c2cccnc2)nc2c(Cl)cc(Cl)cc12 | 89.6% | 98.9% | 84.1% | 92.5% | 106% | 93.6% | 74.9% | 72.5% | 121% | 103% | 105% | 124% | 103% | 73% | 90.2% | 79.6% | 120% | 96.6% | 117% |  |
| CCc1ccc(CCN2C(=O)c3ccccc3C2=O)nc1 | 112% | 100% | 108% | 102% | 103% | 118% | 106% | 106% | 118% | 118% | 95.8% | 102% | 98.5% | 103% | 104% | 91.6% | 95.6% | 113% | 110% |  |
| CCCCCCCC/C=C\CCCCCCCCOc1ccccc1CC(=O)NCC[N+]1(C)CCCC1 | 78.1% | 92.6% | 103% | 80.6% | 52.2% | 46.9% | 75% | 80.8% | 43.1% | 90.8% | 41.7% | 88.3% | 83.9% | 69.1% | 98.2% | 99% | 88.4% | 104% |  |  |
| Cc1ccc(C=C2C(Cl)=C(Cl)C(Cl)=C2Cl)cc1 | -57.5% (active) | -79% (active) | -37.2% (active) | -58.6% (active) | -31.3% (active) | -57.2% (active) | -61.2% (active) | -86.8% (active) | -80.3% (active) | -45.3% (active) | 24.6% | -45.1% (active) | -6.71% (active) | -68.6% (active) | -19.5% (active) | -84.5% (active) | -83.2% (active) | -69.5% (active) | -85.8% (active) |  |
